Experimental data as given in PubChem BioAssay (NCI).
The panel holds about 79,000 compounds, 15% with a hit somewhere; the sample as a whole holds those more often. The source made the active and inactive calls. Cut-off read from the data, not from the text of the source: active = growth inhibition above about 70%; inactive = the rest.

How the values were obtained:
[1] = NCI Yeast Anticancer Drug Screen. Data for the rad52 strain (AID 147);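 note: 0% = growth of vehicle-treated control cultures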; conditions: S. cerevisiae rad52 mutant growth inhibition, active compounds read high
In short: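 Vehicle-treated cultures served as the reference for growth inhibition of compound-exposed yeast bearing a DNA repair mutation.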

[2] = NCI Yeast Anticancer Drug Screen. Data for the wt1 strain (AID 149);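 note: 0% = growth of vehicle-treated wt1 cultures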; conditions: S. cerevisiae wt1 strain (SPY 50644) growth inhibition, active compounds read high
In short: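 wt1 strain grown with compound or vehicle; inhibition taken from the growth difference.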

[3] = NCI Yeast Anticancer Drug Screen. Data for the rad50EPP+ strain (AID 151);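 note: 0% = growth of vehicle-treated control cultures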; conditions: S. cerevisiae rad50 mutant strain, active compounds read high
In short: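 In this screen, rad50EPP+ yeast were exposed to compounds. Growth inhibition was scored against vehicle-treated controls.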

[4] = NCI Yeast Anticancer Drug Screen. Data for the rad50 strain (AID 155);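 note: 0% = growth of vehicle-only cultures of the same strain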; conditions: S. cerevisiae rad50 strain growth inhibition, active compounds read high
In short: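 DNA repair mutant yeast, compound exposure, growth read-out; inhibition is taken relative to vehicle.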

[5] = NCI Yeast Anticancer Drug Screen. Data for the mec2-1 strain (AID 157); conditions: S. cerevisiae mec2-1 strain, active compounds read high
In short: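 Vehicle-treated cultures served as reference for growth inhibition of compound-exposed mec2-1 yeast.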

[6] = NCI Yeast Anticancer Drug Screen. Data for the sgs1 mgt1 strain (AID 161);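 note: 0% = growth of cultures given vehicle only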; conditions: S. cerevisiae sgs1 mgt1 strain, active compounds read high
In short: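 Inhibition of yeast growth, normalised to vehicle-treated controls, is reported for a strain bearing genetic alterations in DNA damage repair.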

[7] = NCI Yeast Anticancer Drug Screen. Data for the CLN2oe strain (AID 163);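 note: 0% = growth of vehicle-only control cultures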; conditions: S. cerevisiae CLN2oe strain, active compounds read high
In short: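 Inhibition relative to vehicle-treated yeast is reported. Cells: strain with genetic alteration in cell-cycle control, grown with compound.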

[8] = NCI Yeast Anticancer Drug Screen. Data for the cln2 rad14 strain (AID 165);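 note: 0% = growth equal to vehicle treated cultures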; conditions: S. cerevisiae cln2 rad14 strain, active compounds read high
In short: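 Each compound was tested on cln2 rad14 yeast. Inhibition of growth was calculated against vehicle-exposed controls.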

[9] = NCI Yeast Anticancer Drug Screen. Data for the bub3 strain (AID 167); conditions: S. cerevisiae bub3 mutant strain, active compounds read high
In short: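 In this screen, a yeast mutant lacking normal mitotic checkpoint function is challenged with compound. Relative growth versus vehicle gives the inhibition value.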

[10] = NCI Yeast Anticancer Drug Screen. Data for the wt2 strain (AID 169);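 note: 0% = growth of vehicle-treated yeast cultures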; conditions: S. cerevisiae wt2 strain growth inhibition, active compounds read high
In short: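 Inhibition of yeast growth was determined after compound treatment, normalised to controls receiving only vehicle.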

[11] = NCI Yeast Anticancer Drug Screen. Data for the mlh1 strain (AID 171);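 note: 0% = growth of vehicle-treated control cultures of the same strain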; conditions: S. cerevisiae mlh1 strain growth inhibition, active compounds read high
In short: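 Vehicle-normalised growth inhibition of a repair- or checkpoint-altered yeast strain following compound treatment.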

[12] = NCI Yeast Anticancer Drug Screen. Data for the sgs1 strain (AID 173);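 note: 0% = growth of vehicle-only control cultures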; conditions: S. cerevisiae sgs1 mutant, active compounds read high
In short: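 Screen format: yeast with repair or checkpoint alterations, compound exposure, growth read relative to vehicle.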

[13] = NCI Yeast Anticancer Drug Screen. Data for the mlh1 rad18 strain (AID 175); conditions: S. cerevisiae mlh1 rad18 strain growth inhibition, active compounds read high
In short: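 Vehicle-treated cultures served as the reference for growth inhibition in a yeast strain carrying DNA damage repair alterations exposed to each compound.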

[14] = NCI Yeast Anticancer Drug Screen. Data for the rad18 strain (AID 177); conditions: S. cerevisiae rad18 mutant growth inhibition, active compounds read high
In short: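 Test articles were incubated with altered yeast defective in DNA damage repair. Results are given as inhibition of growth versus vehicle.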

[15] = NCI Yeast Anticancer Drug Screen. Data for the mgt1 strain (AID 153); conditions: S. cerevisiae mgt1 mutant growth inhibition, active compounds read high
In short: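 mgt1 strain exposed; growth vs vehicle control recorded as inhibition.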

[16] = NCI Yeast Anticancer Drug Screen. Data for the rad14 strain (AID 159);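 note: 0% = growth of vehicle-treated control cultures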; conditions: S. cerevisiae rad14 strain growth inhibition, active compounds read high
In short: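 DNA repair-defective yeast, compound-exposed; % growth inhibition derived by comparison with vehicle-treated controls.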

[17] = at 5.0 µM (retest, dose inferred, filed as 0.5)
[18] = at 50.0 µM (retest, dose inferred, filed as 5.0)

Measured: growth inhibition

COc1ccc(C(=O)/C=C\c2ccc(Cl)c(Cl)c2)cc1
active: [2]; at 100.0 µM 81% | [4]; at 100.0 µM 71% | [6]; [18] 80% | [6]; at 50.0 µM 70.8% | [8]; [18] 77% | [9]; [18] 80% | [9]; at 50.0 µM 74.6% | [10]; at 100.0 µM 76% | [13]; [18] 72%
inactive: [1]; at 1.2 µM 16% | [1]; at 3.7 µM 15% | [1]; at 11.0 µM 19% | [1]; at 33.0 µM 34% | [1]; at 100.0 µM 56% | [2]; at 1.2 µM 26% | [2]; at 3.7 µM 26% | [2]; at 11.0 µM 29% | [2]; at 33.0 µM 43% | [3]; at 1.2 µM 12% | [3]; at 3.7 µM 10% | [3]; at 11.0 µM 16% | [3]; at 33.0 µM 31% | [3]; at 100.0 µM 24% | [4]; at 1.2 µM 4% | [4]; at 3.7 µM 7% | [4]; [17] 53% | [4]; at 11.0 µM 6% | [4]; at 33.0 µM 34% | [4]; [18] 68% | [4]; at 50.0 µM 69.5% | [5]; at 1.2 µM -7% | [5]; at 3.7 µM 0% | [5]; [17] 47% | [5]; at 11.0 µM 7% | [5]; at 33.0 µM 23% | [5]; [18] 58% | [5]; at 50.0 µM 59.6% | [5]; at 100.0 µM 68% | [6]; [17] -18% | [7]; at 1.2 µM 12% | [7]; at 3.7 µM 10% | [7]; at 11.0 µM 8% | [7]; at 33.0 µM 22% | [7]; at 100.0 µM 69% | [8]; [17] 18% | [8]; at 50.0 µM 57.6% | [9]; at 1.2 µM 0% | [9]; at 3.7 µM 2% | [9]; [17] 12% | [9]; at 11.0 µM -3% | [9]; at 33.0 µM 29% | [9]; at 100.0 µM 67% | [10]; at 1.2 µM 15% | [10]; at 3.7 µM 0% | [10]; at 11.0 µM 12% | [10]; at 33.0 µM 37% | [11]; at 1.2 µM 11% | [11]; at 3.7 µM 12% | [11]; at 11.0 µM -11% | [11]; at 33.0 µM 15% | [11]; at 100.0 µM 64% | [12]; at 1.2 µM 10% | [12]; at 3.7 µM 5% | [12]; at 11.0 µM 11% | [12]; at 33.0 µM 44% | [12]; at 100.0 µM 67% | [13]; [17] 39% | [13]; at 50.0 µM 63.5% | [14]; at 1.2 µM -17% | [14]; at 3.7 µM -35% | [14]; at 11.0 µM -44% | [14]; at 33.0 µM -6% | [14]; at 100.0 µM 52%

COC(=O)C1CCCCC1C(=O)Nc1ccccc1 (stereo unspecified)
active: [9]; at 50.0 µM 74.2%
inactive: [1]; at 1.2 µM 0% | [1]; at 3.7 µM 1% | [1]; at 11.0 µM 1% | [1]; at 33.0 µM 1% | [1]; at 100.0 µM -2% | [2]; at 1.2 µM -2% | [2]; at 3.7 µM -2% | [2]; at 11.0 µM 0% | [2]; at 33.0 µM -1% | [2]; at 100.0 µM 0% | [3]; at 1.2 µM -3% | [3]; at 3.7 µM -1% | [3]; at 11.0 µM -1% | [3]; at 33.0 µM -6% | [3]; at 100.0 µM 0% | [15]; at 1.2 µM 0% | [15]; at 3.7 µM -1% | [15]; at 11.0 µM 1% | [15]; at 33.0 µM -1% | [15]; at 100.0 µM -32% | [5]; at 1.2 µM -3% | [5]; at 3.7 µM -3% | [5]; [17] 0% | [5]; at 11.0 µM -2% | [5]; at 33.0 µM -4% | [5]; [18] -2% | [5]; at 50.0 µM 10.8% | [5]; at 100.0 µM -1% | [16]; at 1.2 µM -2% | [16]; at 3.7 µM -3% | [16]; at 11.0 µM -2% | [16]; at 33.0 µM -1% | [16]; at 100.0 µM -3% | [6]; [17] 0% | [6]; [18] -26% | [6]; at 50.0 µM 15.4% | [8]; [17] -2% | [8]; [18] 6% | [8]; at 50.0 µM 62.5% | [9]; at 1.2 µM -10% | [9]; at 3.7 µM -10% | [9]; [17] -7% | [9]; at 11.0 µM -12% | [9]; at 33.0 µM -12% | [9]; [18] -9% | [9]; at 100.0 µM -11% | [11]; at 1.2 µM 0% | [11]; at 3.7 µM 0% | [11]; at 11.0 µM 2% | [11]; at 33.0 µM 2% | [11]; at 100.0 µM 2% | [13]; [17] -3% | [13]; [18] -2% | [13]; at 50.0 µM 25.6% | [14]; at 1.2 µM -2% | [14]; at 3.7 µM -1% | [14]; at 11.0 µM -2% | [14]; at 33.0 µM -3% | [14]; at 100.0 µM -1%

CCOC(=O)CC1(C)/C(=N\Nc2ccc([N+](=O)[O-])cc2[N+](=O)[O-])CCC2C1CCC1(C)C(C(C)CCCC(C)C)CCC21 (stereo unspecified)
inactive: [1]; at 1.2 µM 0% | [1]; at 3.7 µM 0% | [1]; at 11.0 µM 0% | [1]; at 33.0 µM 1% | [1]; at 100.0 µM -2% | [2]; at 1.2 µM 0% | [2]; at 3.7 µM -1% | [2]; at 11.0 µM -1% | [2]; at 33.0 µM -1% | [2]; at 100.0 µM -3% | [3]; at 1.2 µM -2% | [3]; at 3.7 µM -1% | [3]; at 11.0 µM -2% | [3]; at 33.0 µM -2% | [3]; at 100.0 µM 1% | [15]; at 1.2 µM -1% | [15]; at 3.7 µM -3% | [15]; at 11.0 µM -2% | [15]; at 33.0 µM -1% | [15]; at 100.0 µM -5% | [4]; at 1.2 µM 1% | [4]; at 3.7 µM 2% | [4]; at 11.0 µM 3% | [4]; at 33.0 µM 0% | [4]; at 50.0 µM -50.5% | [4]; at 100.0 µM -1% | [5]; at 1.2 µM -4% | [5]; at 3.7 µM -4% | [5]; [17] 10% | [5]; at 11.0 µM -5% | [5]; at 33.0 µM -1% | [5]; [18] 10% | [5]; at 50.0 µM -6.8% | [5]; at 100.0 µM -5% | [6]; [17] 6% | [6]; [18] 4% | [6]; at 50.0 µM -26.4% | [7]; at 1.2 µM -2% | [7]; at 3.7 µM -4% | [7]; at 11.0 µM 6% | [7]; at 33.0 µM -2% | [7]; at 100.0 µM -5% | [8]; [17] 7% | [8]; [18] -3% | [8]; at 50.0 µM -21.4% | [9]; at 1.2 µM -1% | [9]; at 3.7 µM -3% | [9]; [17] -10% | [9]; at 11.0 µM -5% | [9]; at 33.0 µM -3% | [9]; [18] -11% | [9]; at 50.0 µM -1.1% | [9]; at 100.0 µM -5% | [11]; at 1.2 µM -1% | [11]; at 3.7 µM -3% | [11]; at 11.0 µM -2% | [11]; at 33.0 µM -3% | [11]; at 100.0 µM -3% | [12]; at 1.2 µM -1% | [12]; at 3.7 µM -3% | [12]; at 11.0 µM -2% | [12]; at 33.0 µM -1% | [12]; at 100.0 µM -2% | [13]; [17] 4% | [13]; [18] 2% | [13]; at 50.0 µM 0.05% | [14]; at 1.2 µM -2% | [14]; at 3.7 µM -5% | [14]; at 11.0 µM -3% | [14]; at 33.0 µM -5% | [14]; at 100.0 µM -4%
active: [4]; [17] 92% | [4]; [18] 90%
